Assay [1] in a line: reducers of endogenous Her2 protein level, primary screen, SKBR3 breast tumor cells, AlphaScreen, ATP viability (AID 461;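 active = Her2 level under about 52% in both replicate screens, with viability over 70% of control, limit read from the data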;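 for Her2 level: lower value means less Her2 protein in the cells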;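 for viability: percent of carrier control wells set as 100% viability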). As to conditions: 18-24 h, measured here: SKBR3 viability, ATP luminescence, at 10 µM. On the technique in general: Alpha assays give light when donor and acceptor beads are brought close together.
Assay [2] addresses Receptor tyrosine-protein kinase erbB-2 (Homo sapiens) (UniProt P04626). The description is as above. The settings on record: 18-24 h, at 10 µM, stronger effect = lower value.
A short description of assay [3]: SK-BR-3 cell growth inhibitors, pilot screen, 24 h, human (AID 572;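 active = viability at or below 10% of carrier control in both of two separate runs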;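 note: compound exposure lasted between 18 and 24 h rather than exactly 24 h; 100% = carrier-treated control wells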). As to conditions: SK-BR-3 viability, CellTiter-Glo luminescence, at 10 µM, stronger effect = lower value. (Cellular ATP, detected with luciferase, serves as a proxy for viable cell number.)
Assay [4] can be described thus: HUVEC growth inhibition – cell-based, human, primary screen (AID 575;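 active = viability at or below 30% in both replicate assays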;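 note: 100% = median of untreated cell wells with 0.1% DMSO on each plate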). The settings on record: HUVEC proliferation, CellTiter-Glo luminescence, 72 h; at 10 µM; stronger effect = lower value.
Assay [5] can be described thus: growth inhibitors of H69AR lung tumor, primary screen, human, duplicate replicates (AID 580;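 active = viability at or under a set limit in both replicates, limit being median viability minus 3 SD, cut at about 48% in these data, passing the limit was not always enough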;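 note: 100% = mean luminescence of untreated wells and 0% = no signal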). As to conditions: H69AR lung tumor cells viability, ATP luminescence, 72 h; at 10 µM; stronger effect = lower value.
The nature of assay [6]: reversal of MRP1-mediated doxorubicin resistance, pilot screen, H69AR cells, doxorubicin co-treatment (AID 601;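 active = viability loss from added drug above about 55%, and viability with drug at most 40%, in both replicates, limit read from the data, passing the limit was not always enough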). As to conditions: CellTiter-Glo, 72 h, at 10 µM; for differential viability (reversal): stronger effect = higher value.
Assay [7] is described as follows: 384-well plate pilot, post-Golgi transport modulator project, inhibition of yeast transport mutant growth (AID 636; in the data active = inhibition above about 31%). As to conditions: absorbance 615 nm, about 18 h, stronger effect = higher value.
The nature of assay [8]: growth suppression of yeast trafficking mutant, preliminary HTS, modulators of trafficking downstream of Golgi apparatus project, 1536-format plate, OD 615 nm (AID 637; in the data active = inhibition above about 30%). As to conditions: yeast transport mutant growth, absorbance 615 nm, 18 h; stronger effect = higher value.
Assay [9] can be described thus: OD615 S. cerevisiae growth inhibition, permissive medium, pilot counter-assay, permissive growth control for S. cerevisiae lifespan shortening project (AID 705;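 active = growth inhibition above 25% in both replicates, a cutoff set 3 SD above the mean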). As to conditions: OD615, 24 h, at 10 µM, stronger effect = higher value.
A short description of assay [10]: Restrictive medium S. cerevisiae growth inhibition, OD615, pilot screen of yeast lifespan reduction project, restrictive growth control (AID 706;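 active = growth inhibition above a set limit, 3 SD over mean compound inhibition, in both replicates, cut at about 43% in these data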;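 note: modified DeaD lifespan yeast strain shifted to restrictive glucose medium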). As to conditions: OD615, 48 h, at 10 µM, stronger effect = higher value.
Assay [11] is described as follows: viability gain of MRP-1-high H69AR cells under doxorubicin, pilot screen, MRP-1 activator project, CellTiter-Glo, duplicate (AID 807;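 active = viability increase at or above a cutoff of the median across tested compounds plus 3 SD, cut at about 8.5% in these data, passing the limit was not always enough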;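 note: compound pretreatment 18-22 h then 72 h combined with doxorubicin; 0% = doxorubicin alone and 100% = vehicle without doxorubicin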). As to conditions: H69AR viability with doxorubicin, CellTiter-Glo luminescence; at 10 µM; stronger effect = higher value.
A short description of assay [12]: growth suppression of beta-catenin knockout HCT116, pilot screen, human colon tumor cells (AID 823;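 active = cell viability at or below a set limit in both duplicate runs, the limit being the all-compound median minus 4 SD, cut at about 23% in these data, passing the limit was not always enough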;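 note: 0% = wells killed by 20 µM Hyamine and 100% = untreated DMSO cell wells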). The settings on record: CellTiter-Glo, 60 h, at 10 µM, stronger effect = lower value.
Assay [13] can be described thus: growth suppression of PTEN-deleted HCT116, pilot screen, cell-based, HCT116 clonal line, CellTiter-Glo (AID 824;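 active = viability at or below 27.92% in each of two runs, the all-compound median minus 4 SD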;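 note: 0% = 20 µM Hyamine control and 100% = vehicle cell control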). The settings on record: 60 h, at 10 µM, stronger effect = lower value.
A short description of assay [14]: inhibitors of the yeast RAM network, pilot screen, dse1pr::URA3 reporter, 5-FOA selection (AID 869).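 Note: 0% = DMSO wells with no growth and 100% = 10 µM 1-NA-PP1 with full growth; RAM network block rescues cells from 5-FOA so hits raise OD615 growth.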 The settings on record: S. cerevisiae dse1pr::URA3 5-FOA growth, OD615, 2 d; at 10 µM; stronger effect = higher value; strain carries analog-sensitive mutant Cbk1 kinase.
Assay [15] can be described thus: RAM signaling pathway blockade in yeast – S. cerevisiae, Pdr1DBD-CYC8 efflux-inhibited sensitized strain, primary screen (AID 1298;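 active = RAM network inhibition above 8.4% in each of two replicates, 3 SD over the compound average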;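 note: 0% = DMSO untreated cells without growth and 100% = 10 µM 1-NA-PP1 full growth; higher means more yeast growth rescued from 5-FOA killing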). As to conditions: S. cerevisiae cbk1-as DSE1-URA3 strain, 5-FOA growth OD615, 2 d; at 50 µM; stronger effect = higher value.
Setting [16] is: H69AR cells + 2 uM doxorubicin, measured here: viability with 2 uM doxorubicin, stronger effect = lower value.
[17] abbreviates: H69AR cells, compound alone cytotoxicity.

Inconclusive results are not listed. Activity calls are given as the source filed them.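 Rule for the calls, unless noted: active = inhibition over a set limit, the all-compound mean plus 3 SD, in both replicate runs; inconclusive = over that limit in just one replicate run; inactive = at or under that limit in both runs.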

Receptor tyrosine-protein kinase erbB-2 (Homo sapiens), sequence (P04626 whole entry, looked up): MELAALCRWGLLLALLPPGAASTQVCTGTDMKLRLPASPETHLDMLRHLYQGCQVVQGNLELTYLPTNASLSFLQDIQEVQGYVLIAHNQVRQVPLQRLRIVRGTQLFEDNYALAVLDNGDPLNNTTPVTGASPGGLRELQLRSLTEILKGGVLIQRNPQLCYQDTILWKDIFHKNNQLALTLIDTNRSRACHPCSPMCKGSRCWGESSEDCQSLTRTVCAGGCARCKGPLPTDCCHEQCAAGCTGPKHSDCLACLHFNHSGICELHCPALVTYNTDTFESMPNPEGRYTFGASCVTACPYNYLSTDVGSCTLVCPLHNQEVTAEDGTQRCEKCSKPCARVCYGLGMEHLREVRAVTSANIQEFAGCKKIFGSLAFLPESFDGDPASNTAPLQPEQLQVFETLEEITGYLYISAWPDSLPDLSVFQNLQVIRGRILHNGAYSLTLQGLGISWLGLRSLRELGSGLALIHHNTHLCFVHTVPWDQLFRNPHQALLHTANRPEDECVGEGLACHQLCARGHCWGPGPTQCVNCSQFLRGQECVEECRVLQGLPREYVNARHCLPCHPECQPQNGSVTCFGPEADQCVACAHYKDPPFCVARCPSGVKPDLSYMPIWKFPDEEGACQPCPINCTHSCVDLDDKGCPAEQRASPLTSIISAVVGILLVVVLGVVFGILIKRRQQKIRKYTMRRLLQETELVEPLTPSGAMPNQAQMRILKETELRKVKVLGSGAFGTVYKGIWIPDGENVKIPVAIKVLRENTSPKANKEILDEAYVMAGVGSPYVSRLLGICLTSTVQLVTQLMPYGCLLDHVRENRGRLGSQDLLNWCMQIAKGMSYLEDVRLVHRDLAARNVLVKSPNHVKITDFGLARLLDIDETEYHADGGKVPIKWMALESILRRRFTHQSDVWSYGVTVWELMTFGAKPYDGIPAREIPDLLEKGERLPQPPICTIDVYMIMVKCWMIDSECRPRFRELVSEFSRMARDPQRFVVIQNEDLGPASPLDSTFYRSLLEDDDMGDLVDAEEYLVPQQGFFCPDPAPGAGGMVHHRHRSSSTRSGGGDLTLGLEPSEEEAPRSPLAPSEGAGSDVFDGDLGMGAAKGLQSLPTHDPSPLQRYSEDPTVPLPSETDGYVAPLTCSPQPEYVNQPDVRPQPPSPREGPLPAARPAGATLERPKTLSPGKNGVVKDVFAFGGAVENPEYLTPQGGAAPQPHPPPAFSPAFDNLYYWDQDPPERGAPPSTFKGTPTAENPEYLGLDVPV

One may read the viability as a read-out of living cells in per cent, often relative to untreated cells. Usually inhibition stands for the relative decrease from the control value, in per cent. Turning to `CC(NC(=O)C1CC1)C(c1cccs1)N1CCN(c2ccccc2)CC1` (stereo not drawn), the viability is 95.5% in [1]; 95.5% (inactive) in assay [3]; 105% (inactive) in [4]; 89.5% (inactive) in [5]; 93.8% in [6] (setting [16]); 89.5% in [6] (setting [17]). The viability in assay [12] was 92% (inactive); in assay [13], 93.2% (inactive). Besides, the Her2 level in assay [2] is 96% (inactive). In addition, the differential viability (reversal) in assay [6] (H69AR cells + 2 uM doxorubicin) is -4.32% (inactive). Also, the inhibition in assay [7] is -4.13% (inactive); in assay [8], -5.57% (inactive); in assay [14] it was 2.08% (inactive). The growth inhibition in assay [9] was -6.42% (inactive); in assay [10] it was 6.87% (inactive). In [11], the viability increase is 0.65% (inactive). In [15], the RAM network inhibition is -0.26% (inactive).

In the case of `Cc1nc2c(-c3ccccc3)c(C)nn2c(C)c1CCC(=O)NCc1ccco1`, the viability in [1] is 101%; in [3], 101% (inactive); in assay [4] it was 88.2% (inactive); in assay [5] it was 90.8% (inactive); in assay [6] (setting [16]) it was 76.6%; in assay [6] (setting [17]), 90.8%. In addition, the viability in assay [12] was 98.9% (inactive); in [13], 101% (inactive). For the same compound, in assay [2], the Her2 level was 100% (inactive). The differential viability (reversal) in assay [6] (H69AR cells + 2 uM doxorubicin) is 14.2% (inactive). For the same compound, the inhibition in assay [7] is -0.9% (inactive); in assay [8], -2.5% (inactive); in assay [14] it was 1.4% (inactive). Besides, the figures for the growth inhibition in assay [9] and in assay [10] were -4.98% (inactive) and 5.46% (inactive), respectively. Further, in assay [11], the viability increase was -3.51% (inactive). Besides, the RAM network inhibition in assay [15] is 5.36% (inactive).

On to `CSc1ccccc1NC(=O)c1cnc2n(c1=O)CCS2`, for which the viability in assay [1] was 97.5%; in assay [3] it was 97.5% (inactive); in [4], 111% (inactive); in assay [5], 84.7% (inactive); in assay [6] (setting [16]), 91.3%; in [6] (setting [17]), 84.7%. Besides, the figures for the viability in assay [12] and in assay [13] were 105% (inactive) and 85.8% (inactive), respectively. Also, the Her2 level in assay [2] was 82.5% (inactive). For the same compound, the differential viability (reversal) in assay [6] (H69AR cells + 2 uM doxorubicin) is -6.53% (inactive). Moreover, the inhibition is -1.87% (inactive) in assay [7], -1.33% (inactive) in [8] and 2.75% (inactive) in [14]. In addition, the growth inhibition is -10.6% (inactive) in assay [9] and 3.57% (inactive) in assay [10]. Also, the viability increase in [11] was -0.39% (inactive). Further, in assay [15], the RAM network inhibition was -0.78% (inactive).

Regarding `CCn1cc(C(=O)NCc2ccccc2OC)c(=O)c2cc(S(=O)(=O)N(C)C)ccc21`, the viability in assay [1] is 78.5%; in [3], 78.5% (inactive); in [4] it was 78.3% (inactive); in assay [5] it was 77.6% (inactive); in [6] (setting [16]), 68.4%; in [6] (setting [17]), 77.6%. The viability was 87.1% (inactive) in assay [12] and 85.5% (inactive) in assay [13]. Also, in assay [2], the Her2 level is 89% (inactive). Also, the differential viability (reversal) in assay [6] (H69AR cells + 2 uM doxorubicin) is 9.22% (inactive). Also, the inhibition in assay [7] is -5.6% (inactive); in [8], 0.17% (inactive); in assay [14] it was 1.88% (inactive). Further, the values for the growth inhibition in assay [9] and in [10] were -8.34% (inactive) and -17.1% (inactive), respectively. In addition, the viability increase in assay [11] is -5.34% (inactive). Besides, the RAM network inhibition in assay [15] is 2.36% (inactive).

Regarding `CCCNC(=O)C1CC(=O)N(c2ccc(OCC(=O)Nc3cc(C)cc(C)c3)cc2)C1` (stereo not drawn), the viability is 112% in assay [1]; 112% (inactive) in assay [3]; 80.5% (inactive) in assay [4]; 95.6% (inactive) in [5]; 91.2% in assay [6] (setting [16]); 95.6% in [6] (setting [17]). Besides, the values for the viability in assay [12] and in assay [13] were 92% (inactive) and 90.4% (inactive), respectively. Also, the Her2 level in assay [2] is 122% (inactive). Besides, the differential viability (reversal) in assay [6] (H69AR cells + 2 uM doxorubicin) is 4.41% (inactive). The inhibition in assay [7] was -0.53% (inactive); in assay [8], -4.33% (inactive); in assay [14], 2.06% (inactive). The growth inhibition was -14.5% (inactive) in [9] and -25.6% (inactive) in assay [10]. Moreover, the viability increase in [11] is -4.47% (inactive). For the same compound, in assay [15], the RAM network inhibition is 4.16% (inactive).

For `Cc1cn2c(-c3ccc(Cl)cc3)nnc2s1`, the viability in assay [1] was 96%; in assay [3], 96% (inactive); in assay [4] it was 74.7% (inactive); in [5], 95.2% (inactive); in assay [6] (setting [16]), 99.1%; in assay [6] (setting [17]), 95.2%. For the same compound, the viability in assay [12] is 97.6% (inactive); in [13] it was 90.3% (inactive). In addition, the Her2 level in assay [2] was 92.5% (inactive). In addition, the differential viability (reversal) in assay [6] (H69AR cells + 2 uM doxorubicin) was -3.87% (inactive). The results for the inhibition in [7], in assay [8] and in assay [14] were -3.87% (inactive), 4.67% (inactive) and 2.66% (inactive), respectively. For the same compound, the growth inhibition was -8.55% (inactive) in assay [9] and 16.2% (inactive) in assay [10]. Moreover, in assay [11], the viability increase was -0.6% (inactive). The RAM network inhibition in assay [15] was 4.88% (inactive).

Turning to `Cc1cc2ccccc2n1CCNC(=O)C1CC1`, the viability is 89.5% in [1]; 89.5% (inactive) in [3]; 89.8% (inactive) in assay [4]; 88.1% (inactive) in assay [5]; 93.6% in assay [6] (setting [16]); 88.1% in assay [6] (setting [17]). Further, the viability in assay [12] is 98.3% (inactive); in [13], 101% (inactive). The Her2 level in [2] was 81% (inactive). Further, the differential viability (reversal) in assay [6] (H69AR cells + 2 uM doxorubicin) was -5.55% (inactive). Also, the inhibition in assay [7] is -4.8% (inactive); in assay [8], 4.67% (inactive); in [14], 0.66% (inactive). The growth inhibition is -2.51% (inactive) in assay [9] and 1.02% (inactive) in [10]. Moreover, the viability increase in assay [11] is -0.53% (inactive). Moreover, in [15], the RAM network inhibition was 2.78% (inactive).

`Cc1ccc(S(=O)(=O)Cc2ccc(C(=O)N3CCN(Cc4ccccc4)CC3)o2)cc1`: the viability in [1] was 86.5%; in assay [3] it was 86.5% (inactive); in assay [4], 106% (inactive); in [5], 85.8% (inactive); in [6] (setting [16]), 94.6%; in [6] (setting [17]), 85.8%. For the same compound, the viability in assay [12] is 97.3% (inactive); in assay [13], 94.9% (inactive). Besides, the Her2 level in [2] is 80.5% (inactive). Moreover, the differential viability (reversal) in assay [6] (H69AR cells + 2 uM doxorubicin) is -8.85% (inactive). The inhibition in assay [7] is -0.9% (inactive); in [8], 3.5% (inactive); in assay [14], 1.59% (inactive). The results for the growth inhibition in assay [9] and in [10] were 0.06% (inactive) and -3.51% (inactive), respectively. Moreover, in assay [11], the viability increase was -1.59% (inactive). In addition, the RAM network inhibition in [15] was 6.48% (inactive).

Take `Cc1c(C#N)c2ncnc(-c3ccccc3)c2n1-c1ccccc1`: the viability is 106% in assay [1]; 106% (inactive) in assay [3]; 85.5% (inactive) in assay [4]; 71.8% (inactive) in assay [5]; 19.3% in assay [6] (setting [16]); 71.8% in assay [6] (setting [17]). Further, the viability is 91% (inactive) in assay [12] and 85.9% (inactive) in [13]. Also, the Her2 level in [2] is 101% (inactive). Moreover, the differential viability (reversal) in assay [6] (H69AR cells + 2 uM doxorubicin) was 52.5% (inactive). For the same compound, the inhibition was -3.64% (inactive) in assay [7], -4.92% (inactive) in assay [8] and 0.395% (inactive) in assay [14]. Also, the growth inhibition was -10.9% (inactive) in [9] and -15.3% (inactive) in [10]. In addition, the viability increase in assay [11] was -5.64% (inactive). Further, the RAM network inhibition in [15] is 5.06% (inactive).
